# Reference: the supplement of paper PMC6555819
# Columns and labels:
# Experiment in all cases: PBM binding z-score (relative to random genomic background probes); higher = stronger binding; sequences stand for … in GC…GCGATTGACAGCGTAGAATGAAGG
# [1] = system: FXR:RXRa (NR concentration 270 nM, RXRa partner concentration 90 nM)
# Summary of the method: (§1)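 On custom Agilent 4×180K arrays, double-stranded probes with 34-nt variable regions carried direct-repeat seeds, single-nucleotide variants, half-site ablations or random human genomic background. Ligand-free nuclear receptor dimers were applied for 1 h, and binding was read with antibodies against each partner (one per run). Binding z-scores come from regression-normalized fluorescence, with the random background probes as reference.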
# [2] = system: LXRa:RXRa (NR concentration 270 nM, RXRa partner concentration 90 nM)
# Summary of the method: as §1
# [3] = system: LXRa homodimer (NR concentration 270 nM)
# Summary of the method: as §1
# [4] = system: LXRb:RXRa (NR concentration 270 nM, RXRa partner concentration 90 nM)
# Summary of the method: as §1
# [5] = system: LXRb homodimer (NR concentration 270 nM)
# Summary of the method: as §1
# [6] = system: PPARa:RXRa (NR concentration 270 nM, RXRa partner concentration 90 nM)
# Summary of the method: as §1
# [7] = system: PPARg:RXRa (NR concentration 180 nM, RXRa partner concentration 90 nM)
# Summary of the method: as §1
# [8] = system: PPARg:RXRa 270nM:90nM, anti-RXR (NR concentration 270 nM, RXRa partner concentration 90 nM)
# Summary of the method: as §1
# [9] = system: PPARg:RXRa 30nM:10nM, anti-RXR (NR concentration 30 nM, RXRa partner concentration 10 nM)
# Summary of the method: as §1
# [10] = system: PPARg:RXRa 90nM:30nM, anti-RXR (NR concentration 90 nM, RXRa partner concentration 30 nM)
# Summary of the method: as §1
Sequence,PBM binding z-score [1],PBM binding z-score [2],PBM binding z-score [3],PBM binding z-score [4],PBM binding z-score [5],PBM binding z-score [6],PBM binding z-score [7],PBM binding z-score [8],PBM binding z-score [9],PBM binding z-score [10]
CCTCGGAGGACAGAGGGTCAGAGCTGTCCGCTTT,0.828,0.75,-0.594,0.328,-1.2,1.2,-0.24,0.834,-0.79,-0.115
TTTAGTTGGTCACGGAGGTCACACACGACGGGTA,3.66,3.83,3.02,3.45,1.48,4.21,4.64,4.76,2.06,3.63
ATCTCTAGGTAAAGATAGTTCAGTGAATGCAAAT,0.206,4.16,0.484,0.65,0.725,0.625,0.646,0.562,1.03,0.949
CCGACTGGGGCATAAGGTTACTATAAGCCAGCCC,0.52,3.57,0.0863,1.26,-1.18,1.63,2.33,2.96,0.95,2.34
ACTCGGAGGACAAAGGTCAGAGCCACGCCAGTGA,4.39,4.56,1.53,3.52,0.161,5.36,8.4,7.54,6.19,8.08
TCTAATTGGTCACGGAGGTCACACACGACGGGTA,3.62,4,2.74,3.75,1.6,4.35,4.51,5.01,4.41,5.06
CGTCAAAGTTCTACTAAGGTAACGTAAAGCACGC,1.91,-0.151,-0.14,0.0598,-0.14,0.277,0.459,0.289,0.196,0.185
TCTAGTTGGTCACAGGTCACACACTCGAAATGCG,2.89,2.92,1.82,3.13,0.99,4.37,7.08,6.5,6.07,7.04
AGAATGAGGTTATACGTAGATCAGGGAAGAAAGT,2.37,1.99,0.0175,1.7,0.71,3.18,2.1,2.02,0.854,1.48
GATACAGGGTCAGCTAGAGGCCAGCGTATGGAAA,4.35,2.75,-0.301,2.11,-1.03,4.37,3.18,3.49,0.694,1.92
CTACCAAAGTGAACAAGGTCGTTGATTACTATTC,0.664,0.808,0.427,1.39,0.463,1.34,0.212,0.215,0.23,-0.0383
CAAACCAGGTCAAGGTCAAAGTCGGTTTGTGCCA,7.11,5.98,4.41,5.17,1.73,6.28,7.8,7.07,4.62,6.61
TCTTGTAGATCAGCAGGTTATGAAAGCTGGCCAA,0.122,0.0807,-0.501,0.444,-0.22,0.665,-0.222,1.29,2.49,1.59
TCTATTAGTTGAAGGGCTACCGACGAGTCCGTTT,0.932,0.924,0.312,0.431,0.511,0.594,-0.151,2.01,3.62,2.96
ACTATTAGTTGAGAGGAGGGCAACCGATAGGTTG,0.181,-0.0431,0.0481,-0.187,0.248,0.335,0.512,0.15,0.176,0.106
GCTAGTTGGTCAGTAAAAGGTCATACACCGGTCG,3.17,4.37,5.64,3.93,0.896,4.45,2.95,4.03,2.15,3.55
GCGACTGGGGCAAAGCATGTTACCATAAGGTTGG,-0.69,-0.602,-0.362,-0.192,-1.06,0.898,1.61,2.22,0.294,1.58
CATACAGGGTCAGCTAGACCAGAGTAGGGACGGC,4.47,2.92,-0.0625,2.14,0.336,4.07,3.27,3.06,0.824,1.87
ACTAGCAGGCCAAGGGTCATTCAAGATTAGTCCG,3.35,3.46,1.07,3.3,-0.0105,4.72,7.69,7.28,5.9,7.5
GCTCGGACGACAAGGTCAGAGCTTTGTCCGTAGA,1.39,1.19,-0.78,0.912,-1.26,2,0.028,0.343,-0.807,-0.125
ACAGACAGGTGATGAAGGTAACTCTGGCTATCAT,-0.247,-0.358,-0.109,-0.536,-0.538,-0.229,0.485,-0.185,0.143,0.132
CCTTACGGGTCACTCCAGCTTATAGCATCGGAGT,4.62,3.14,-0.000472,2.66,0.0792,4.46,2.98,3.49,0.864,2.44
TAGCCTAGGTCATTGGGGCAGTATAGTACGCATC,4.67,3.57,1.22,3.42,0.997,4.2,4.24,4.06,1.15,3.06
CCTACTGGGCCAAGGTCATTGGTCAGTCAAAGCA,3.51,2.93,1.17,2.84,-0.423,4.01,4.31,4.6,1.68,3.55
